# Bioassay records as filed in PubChem.
# A selection: hits, their analogues and other compounds. The true share with any hit is near 6%.
# PLK1 PBD block: PLK1 (human) polo-box domain binding inhibition; Plk1 PBD binding of FITC phosphopeptide, fluorescence polarization; Potency, µM, without a hit: max response, negative = inhibition, hits mostly inhibitors; AID 720504; hit rate 2.8% among 360,000; further: series mostly up to about 57 µM; nearly all actives have a fitted effect of over 65% in size
# VDR inh: vitamin D3 receptor (human) inhibition; AID 504847; VDR-SRC2-3 peptide fluorescence polarization, 2 h; hit rate 0.93% among 400,000; P11473; Potency, µM, for inactives: max response, negative = inhibition, actives largely listed as inhibitors
# Target sequence (P11473 whole entry, looked up): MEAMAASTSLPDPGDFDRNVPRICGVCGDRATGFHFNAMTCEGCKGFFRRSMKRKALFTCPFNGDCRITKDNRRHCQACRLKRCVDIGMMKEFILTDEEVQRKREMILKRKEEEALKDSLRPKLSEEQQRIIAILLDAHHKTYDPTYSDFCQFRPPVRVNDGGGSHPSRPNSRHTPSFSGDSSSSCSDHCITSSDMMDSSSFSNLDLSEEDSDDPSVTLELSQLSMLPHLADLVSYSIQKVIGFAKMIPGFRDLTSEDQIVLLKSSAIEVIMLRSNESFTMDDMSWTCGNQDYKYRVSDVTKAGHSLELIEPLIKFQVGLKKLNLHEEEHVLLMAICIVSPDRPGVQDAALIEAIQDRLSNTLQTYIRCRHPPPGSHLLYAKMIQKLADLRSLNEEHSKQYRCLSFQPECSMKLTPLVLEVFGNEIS
#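 VDR–SRC2-3 interaction, FP format. Cmpds 23 nl via pintool, brief spin, 2 h ambient incubation.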
# Tau fibril ThT: tau fibrillization inhibition (ThT binding); P10636; recombinant tau K18 P301L, heparin-induced fibrillization, ThT fluorescence; Potency, µM (doses to about 57.4 µM), without a hit: at the top dose activity, negative = inhibition, usual class: inhibitors; hit rate 2.1% among 270,000; AID 1460; further: nearly all actives have a fitted effect of over 55% in size
# Target sequence (P10636 561-689 P618L limits assumed): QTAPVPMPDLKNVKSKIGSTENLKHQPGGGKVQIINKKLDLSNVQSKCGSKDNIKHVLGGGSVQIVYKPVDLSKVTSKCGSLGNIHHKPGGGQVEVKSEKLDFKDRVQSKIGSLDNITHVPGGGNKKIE
#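 Using a mix of unlabeled (15 uM) and Alexa 594-labeled (0.24 uM) tau K18 P301L, heparin-triggered fibrillization over 6 hr at 37 C was scored by ThT fluorescence.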
# Tau fluor cs: counter-screen for tau fibril formation inhibitors; AID 1463; hit rate 0.93% among 280,000; Potency, µM (titrated, usually from 57.7 µM), without a hit: top-dose activity change, negative = decrease; tau K18 P301L Alexa594 fluorescence, heparin fibrillization; further: nearly all actives have a fitted effect of over 55% in size
#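 Human tau K18 P301L (15 uM unlabeled, 0.24 uM Alexa 594-labeled) in 100 mM sodium acetate pH 7 with 20 uM heparin, 6 hr at 37 C. ThT 30 uM added, 1 hr ambient; Alexa 594 FP and total fluorescence read at 555/632 nm.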
# Tau fibril FP: blocks human tau fibril formation measured by polarization; P10636; K18 P301L tau heparin fibrillization, Alexa594 FP, 6 h; Potency, µM (top dose mostly 57.7 µM), for inactives: at the top dose activity, negative = inhibition, most hits filed as inhibitors; hit rate 0.39% among 280,000; further: nearly all actives have a fitted effect of over 55% in size
#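 Recombinant K18 P301L […], labeled with Alexa 594 at 0.24 uM over 15 uM unlabeled; heparin inducer 20 uM final; 37 C, 6 hr; FP endpoint.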
# Sfp PPTase inh: inhibitors of Bacillus subtilis Sfp phosphopantetheinyl transferase; Biochemical Sfp PPTase activity, qHTS; hit rate 3.5% among 310,000; AID 1490; Potency, µM, for the others: largest response in the series, negative = inhibition, usual class: inhibitors;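 further: the enzyme is Sfp with the accession as filed and its product quenches rhodamine fluorescence; 0% = enzyme reaction without inhibitor and -100% = no enzyme wells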
#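 Fluorescence-quenching assay: 15 nM Sfp-PPTase preincubated 15 min at room temperature with compound, then 5 uM rhodamine-CoA and 12.5 uM BHQ-2-labelled YbbR peptide added. Fluorescence (ex 525/em 598 nm) read at start and after 30 min; difference gives rate.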
# * marks the source's active call; other numbers are inactive results; ? = inconclusive; nt = no result shown; [ ] = another dose, or the depositor's remark. The call rests on the fitted dose curve; in most records, active means well fitted curve in the direction sought with a large enough effect; inconclusive means small, poorly fitted or top-dose-only effect, or another doubt; inactive means no such curve, though single readings can be large; an effect the other way counts as inactive or inconclusive. Unless noted, on the % scale 0 is the no-effect control and ±100 the full control effect; potency means the concentration at half of the fitted maximal effect.
SMILES,PLK1 PBD block,VDR inh,Tau fibril ThT,Tau fluor cs,Tau fibril FP,Sfp PPTase inh
CCCCCCOc1ccc(C(=N)N(CCCC)CCCC)c2ccccc12,nt,?,nt,nt,nt,17.8µM*
Cn1ccnc1Sc1ccccc1[N+](=O)[O-],?,6.7%,-1.2%,-8.2%,-12.5%,-7.7%
CCc1[nH]c(=O)[nH]c1C(C)S(=O)(=O)c1ccc(C)cc1 (stereo not drawn),11.9µM*,-13.7%,?,-18.6%,?,20µM*
COc1ccc(N2CC(NC(=O)/C=C\c3ccccc3)CC2=O)cc1 (stereo not drawn),nt,3.8%,-10.4%,-9.1%,-8.9%,nt
CCCCCNc1nc(-c2ccccc2)cs1,nt,nt,?,-27.5%,12.3%,-0.5%
CCc1ccc(CNC(=O)C2CC(=O)N(C3CCCC3)C2)cc1 (stereo not drawn),-9.9%,6.7%,nt,nt,nt,7.0%
O=C(Cc1cccs1)N=Nc1c(O)[nH]c2ccccc12,0.2%,5.0%,?,-2.9%,5.3%,-9.7%
O/N=C/c1ccccc1Oc1ccc(Cl)cc1,8.44µM*,?,-11.7%,-16.1%,-7.8%,-3.1%
COc1ccc(-c2nc3c(Br)c(N)c(Br)cc3o2)cc1,1.8%,-8.4%,?,-19.2%,2.9%,22.4µM*
Cc1occc1-c1nnc(SCC(=O)NCC2CCCO2)n1C (stereo not drawn),29.9µM*,-18.6%,-6.9%,-3.8%,-2.7%,1.6%
CCOC(=O)CSc1nnc(CSc2nc(C)cc(C)n2)n1Cc1ccco1,-7.6%,-2.0%,-13.2%,-2.2%,5.1%,20µM*
CCC1CCc2c(c3ccccc3[nH]c2=O)O1 (stereo not drawn),-14.2%,-9.9%,3.3%,-1.9%,6.0%,17.1%
CN(C)S(=O)(=O)Nc1ccc(-c2cn3ccsc3n2)cc1,nt,-12.9%,-10.8%,-6.2%,-0.3%,nt
NNC(=O)c1cccc(S(=O)(=O)Nc2cccc(C(F)(F)F)c2)c1,-4.8%,-21.8%,nt,-28.8%,-0.3%,16.6%
Cc1nc2c(C(=O)NCCC(C)C)c[nH]n2c(=O)c1Cc1ccccc1F,21.2µM*,-5.9%,-18.1%,-11.7%,-0.4%,3.3%
CCc1nn(CC(=O)NCc2cccnc2)c(=O)c2cc3occc3n12,-15.0%,-11.0%,nt,nt,nt,8.9%
Cc1[nH]c2ccccc2c1/C=N/NC(=O)c1cccc(S(=O)(=O)Nc2cccc(C(F)(F)F)c2)c1,-12.6%,-0.3%,?,8.91µM*[quencher],?,22.2%
CCOC(=O)/C(C#N)=C1\SS/C(=C(/C#N)C(=O)OCC)S1,nt,nt,2.82µM*,-29.1%,6.31µM*,10µM*
N#Cc1cccc(-c2nc(NCc3ccccc3)c3ccccc3n2)c1,nt,44.7µM*,nt,nt,nt,16.1%
CCCOc1ccc(CNC(=O)C2CCN(c3nc4ccccc4nc3C(F)(F)F)CC2)cc1,nt,5.7%,4.9%,-2.9%,-9.2%,nt
Cc1ccc(C)c(NCc2n[nH]c(=S)n2-c2ccccc2)c1,0.0%,1.4%,6.4%,10.3%,8.7%[2.34 µM],22.2%
Cc1ccc(-c2nnc(Nc3ccc(O)cc3)c3ccccc23)cc1S(=O)(=O)N1CCCCC1,nt,-11.5%,-1.7%,4.47µM*[quencher],16.6%,nt
COC(=O)c1sc(-c2ccc(C(C)(C)C)cc2)cc1NC(=O)c1ccccc1C(=O)O,21.2µM*,?,nt,-9.3%,6.6%,-1.7%
CC(=O)c1ccc(Nc2c3ccccc3cc3occc23)cc1,nt,0.0%,nt,nt,nt,-15.7%
CC(=O)Nc1cccc(C(=O)N/N=C/c2c[nH]c3ccccc23)c1,0.5%,-20.4%,nt,nt,nt,6.7%
SMILES,PLK1 PBD block,VDR inh,Tau fibril ThT,Tau fluor cs,Tau fibril FP,Sfp PPTase inh
CCn1cc(C(=O)Nc2ccccc2C(=O)OC)c(=O)c2ccc(C)nc21,nt,nt,-4.6%,-13.5%,-2.3%,6.4%
COCCCNC1=C(C#N)C(=O)NC(c2cccs2)S1 (stereo not drawn),-25.6%,nt,nt,nt,nt,nt
COc1ccc(C)cc1S(=O)(=O)N1CCOCC1,18.9µM*,-24.8%,-6.1%,-2.3%,0.4%,12.2%
N#C/C(=C\c1ccc(Oc2ccc(C(F)(F)F)cc2[N+](=O)[O-])cc1)c1nc2ccccc2[nH]1,-4.1%,4.3%,?,?,?,-2.5%
O=C(CCCCn1c(=O)c2ccccc2n(CC(=O)Nc2cccc(F)c2)c1=O)NCCc1ccccc1,nt,19.7%,7.5%,-22.9%,-13.3%,nt
Cc1ccc(S(=O)(=O)N2CC=C(C(=O)NCCC(C)C)CC2)cc1,-2.9%,-5.8%,nt,-7.7%,-12.9%,7.0%
O=C(COc1ccccc1)NC(NC(=S)Nc1ccccc1C(=O)O)C(Cl)(Cl)Cl (stereo not drawn),26.7µM*,?,-5.4%,-3.3%,-2.1%,-14.8%
O=C(NCc1ccco1)C1CC(=O)N(c2ccc(O)cc2)C1 (stereo not drawn),3.36µM*,-18.9%,-0.5%,0.6%,3.3%,9.3%
O=c1oc2cc(O)ccc2cc1-c1nc2ccccc2o1,10.6µM*,nt,nt,nt,nt,nt
Brc1ccc2nc(-c3c[nH]c4ccccc34)cn2c1,-5.2%,10.3%,10µM*,?,7.4%,-9.5%
CC(C)[C@@H](CC(=O)N[C@@H]1CCCC[C@H]1C(=O)N[C@H](CC(=O)N[C@@H](CCC(=O)O)CC(=O)O)Cc1ccccc1)NC(=O)C[C@H](Cc1ccccc1)NC(=O)[C@@H]1CCCC[C@H]1N,nt,-1.4%,-2.7%,-8.9%,-1.5%,16.7%
CCCn1c(SCC(=O)N2c3ccc(F)cc3CCC2C)nnc1-c1ccccn1 (stereo not drawn),29.9µM*,?,-4.4%,-6.6%,-0.5%,-6.7%
COC(=O)c1c(SCC(=O)Nc2cccc(Cl)c2C)[nH]c2ccccc2c1=O,nt,15.1%,15.8µM*,-27.2%,?,nt
CC1(C)CC(=O)C2=C(C1)O[C@@]1(CCCCN3C(=O)c4ccccc4C3=O)Cc3ccccc3C2O1,nt,nt,nt,nt,nt,2.6%
Cc1ccc(OCC(=O)Nc2ccc([N+](=O)[O-])cc2)cc1,-1.8%,-2.4%,-2.2%,3.4%,-2.6%,8.0%
CCOc1ccccc1C=NNC(=O)c1cccc2ccccc12,2.8%,-16.6%,nt,nt,nt,nt
COc1ccc(C(=O)Nc2nncs2)cc1S(=O)(=O)N1CCOCC1,-10.2%,-5.5%,nt,nt,nt,13.3%
Cc1sc2nc3c(C(=O)N4CCCC4)cc(C(=O)c4ccccc4O)cn3c(=O)c2c1C,23.8µM*,-8.0%,?,-8.6%,3.2%,22.4µM*
O=C(N/N=C/c1ccc(-c2cccc([N+](=O)[O-])c2)o1)c1ccccc1O,-15.3%,-1.9%,8.91µM*,?,7.1%,?
O=C(Nc1nccs1)c1cn(-c2ccccc2)nc1-c1ccccc1,-5.4%,5.9%,-4.4%,?,?,10.8%
CN(C)CC(O)COC(c1ccccc1)c1ccccc1 (stereo not drawn),-15.0%,5.4%,2.4%,8.3%,-3.0%,24.0%
